Among all 5,500 compounds or so, about 2,000 (36%) were called active. Roughly 18% stayed inconclusive and do not appear here. No stated cut-off is given here; in the data, active means normalized growth mostly below about 0.91 (no sharp cut-off); inconclusive means no clear call, values can overlap the other calls; inactive means mostly above about 0.92. This is one part of the list.
Test: chemical genetic growth profiling, strain panel (AID 1159580);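 further: tested at 20 µM; growth read once vehicle control cultures reached saturation at 30 °C; 1 = growth at the plate median or of vehicle wells; lower values mean less growth of the strain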
Conditions: growth OD
[1] = S. cerevisiae deletion strains, locus YAL040C, strain CLN3, hits give low values
[2] = S. cerevisiae deletion strains, locus YDR363W, strain ESC2, hits give low values
[3] = S. cerevisiae deletion strains, locus YER002W, strain NOP16, hits give low values
[4] = S. cerevisiae deletion strains, locus YMR263W, strain SAP30, hits give low values
[5] = S. cerevisiae deletion strains, locus YNL175C, strain NOP13, hits give low values
[6] = S. cerevisiae deletion strains, locus YNL197C, strain WHI3, hits give low values
[7] = S. cerevisiae deletion strains, locus YNL224C, strain SQS1, hits give low values
[8] = S. cerevisiae deletion strains, locus YOR083W, strain WHI5 (second series), hits give low values
[9] = S. cerevisiae deletion strains, locus YHR030C, strain SLT2, hits give low values
[10] = S. cerevisiae deletion strains, locus YJL095W, strain BCK1, hits give low values
[11] = S. cerevisiae deletion strains, locus YAL013W, strain DEP1, hits give low values
[12] = S. cerevisiae deletion strains, locus YCL061C, strain MRC1 (second series), hits give low values
[13] = S. cerevisiae deletion strains, locus YGR078C, strain PAC10, hits give low values
[14] = S. cerevisiae deletion strains, locus YPL241C, strain CIN2, hits give low values

Measured: normalized growth

CC(C)(C)[C@]1(O)CCN2C[C@H]3c4ccccc4CCc4cccc(c43)[C@@H]2C1
inactive: [1] 0.999 | [2] 0.994 | [3] 0.993 | [4] 1 | S. cerevisiae deletion strains, locus YNL128W, strain TEP1, hits give low values 1.01 | [5] 1.03 | [6] 1.02 | [7] 1.02 | S. cerevisiae deletion strains, locus YNL322C, strain KRE1, hits give low values 1.01 | [8] 1.05

OC[C@@H](O)[C@H](O)[C@@H](O)[C@H](O)CO
inactive: [9] 0.974 | S. cerevisiae deletion strains, locus YHR079C, strain IRE1, hits give low values 0.995 | [10] 1 | S. cerevisiae deletion strains, locus YJR066W, strain TOR1, hits give low values 0.936 | S. cerevisiae deletion strains, locus YLR113W, strain HOG1, hits give low values 0.959 | S. cerevisiae deletion strains, locus YNL183C, strain NPR1, hits give low values 0.941 | S. cerevisiae deletion strains, locus YOR231W, strain MKK1, hits give low values 0.991 | S. cerevisiae deletion strains, locus YPL256C, strain CLN2, hits give low values 0.964

C[C@]12CC[C@@H](O)CC1CC[C@@H]1[C@@H]2CC[C@]2(C)C(=O)CC[C@@H]12 (stereo partly drawn)
inactive: [1] 0.989 | [12] 1 | [2] 0.938 | [3] 1.02 | [13] 0.973 | [5] 1.01 | [6] 0.993 | [7] 0.997 | [8] 0.885 | [14] 1.04
active: [11] 0.895

CC12CCC3C(CCC4=C(O)C(=O)CCC43C)C1CCC2=O (stereo not drawn)
inactive: [11] 1 | [1] 0.99 | [12] 0.998 | [2] 0.984 | [3] 0.995 | [4] 1 | [5] 1.02 | [6] 0.992 | [7] 0.969 | [8] 0.986 | [14] 1.01

C[C@]12CCC3C(CC[C@H]4C[C@@H](Cl)CC[C@]34C)C1CCC2=O (stereo partly drawn)
active: S. cerevisiae deletion strains, locus YNL307C, strain MCK1, hits give low values 0.888 | S. cerevisiae deletion strains, locus YOR184W, strain ser1, hits give low values 0.733
inactive: S. cerevisiae deletion strains, locus YBR021W, strain FUR4, hits give low values 0.947 | S. cerevisiae deletion strains, locus YBR229C, strain ROT2, hits give low values 1.03 | S. cerevisiae deletion strains, locus YCL029C, strain bik1, hits give low values 0.968 | S. cerevisiae deletion strains, locus YDL035C, strain GPR1, hits give low values 0.921 | S. cerevisiae deletion strains, locus YDL074C, strain BRE1, hits give low values 0.87 | S. cerevisiae deletion strains, locus YDL101C, strain DUN1, hits give low values 0.997 | S. cerevisiae deletion strains, locus YDL134C, strain PPH21, hits give low values 0.977 | S. cerevisiae deletion strains, locus YDL185W, strain tfp1, hits give low values 1.02 | S. cerevisiae deletion strains, locus YDL192W, strain arf1, hits give low values 0.956 | S. cerevisiae deletion strains, locus YDR101C, strain arx1, hits give low values 1.01 | S. cerevisiae deletion strains, locus YDR150W, strain NUM1, hits give low values 1.01 | S. cerevisiae deletion strains, locus YDR162C, strain NBP2, hits give low values 0.885 | S. cerevisiae deletion strains, locus YDR318W, strain mcm21, hits give low values 0.981 | S. cerevisiae deletion strains, locus YDR388W, hits give low values 1.02 | S. cerevisiae deletion strains, locus YDR502C, strain sam2, hits give low values 0.988 | S. cerevisiae deletion strains, locus YER110C, hits give low values 1.02 | S. cerevisiae deletion strains, locus YER155C, strain BEM2, hits give low values 1.02 | S. cerevisiae deletion strains, locus YER167W, strain BCK2, hits give low values 0.983 | S. cerevisiae deletion strains, locus YGL078C, strain dbp3, hits give low values 0.99 | S. cerevisiae deletion strains, locus YGL086W, strain mad1, hits give low values 0.959 | S. cerevisiae deletion strains, locus YGL248W, strain PDE1, hits give low values 0.972 | [13] 0.951 | S. cerevisiae deletion strains, locus YGR135W, strain pre9, hits give low values 0.997 | S. cerevisiae deletion strains, locus YGR252W, strain gcn5, hits give low values 0.993 | [9] 1.02 | S. cerevisiae deletion strains, locus YHR079C, strain IRE1 (second series), hits give low values 1.02 | S. cerevisiae deletion strains, locus YHR094C, strain hxt1, hits give low values 1.02 | S. cerevisiae deletion strains, locus YHR129C, strain ARP1, hits give low values 0.987 | S. cerevisiae deletion strains, locus YHR200W, strain rpn10, hits give low values 0.951 | S. cerevisiae deletion strains, locus YIL066C, strain RNR3, hits give low values 0.957 | S. cerevisiae deletion strains, locus YIL073C, strain SPO22, hits give low values 1.05 | S. cerevisiae deletion strains, locus YIL125W, strain kgd1, hits give low values 1 | S. cerevisiae deletion strains, locus YIR030C, strain dcg1, hits give low values 1.02 | [10] 0.952 | S. cerevisiae deletion strains, locus YJL134W, strain LCB3, hits give low values 1.02 | S. cerevisiae deletion strains, locus YJL168C, strain set2, hits give low values 1.04 | S. cerevisiae deletion strains, locus YJL187C, strain SWE1 (second series), hits give low values 0.993 | S. cerevisiae deletion strains, locus YJR043C, strain POL32, hits give low values 0.925 | S. cerevisiae deletion strains, locus YKL009W, strain mrt4, hits give low values 1.02 | S. cerevisiae deletion strains, locus YKL068W, hits give low values 1.01 | S. cerevisiae deletion strains, locus YKL085W, strain MDH1 (second series), hits give low values 0.998 | S. cerevisiae deletion strains, locus YKL085W, strain MDH1, hits give low values 0.998 | S. cerevisiae deletion strains, locus YKR001C, strain vps1, hits give low values 0.937 | S. cerevisiae deletion strains, locus YLR039C, strain RIC1, hits give low values 0.769 | S. cerevisiae deletion strains, locus YLR058C, strain SHM2, hits give low values 0.984 | S. cerevisiae deletion strains, locus YLR102C, strain apc9, hits give low values 1.01 | S. cerevisiae deletion strains, locus YLR268W, strain sec22, hits give low values 0.982 | S. cerevisiae deletion strains, locus YLR330W, strain CHS5, hits give low values 0.987 | S. cerevisiae deletion strains, locus YLR371W, strain rom2, hits give low values 0.99 | S. cerevisiae deletion strains, locus YLR418C, strain cdc73, hits give low values 0.849 | S. cerevisiae deletion strains, locus YML016C, strain PPZ1, hits give low values 1.01 | S. cerevisiae deletion strains, locus YML032C, strain rad52, hits give low values 0.993 | S. cerevisiae deletion strains, locus YML124C, strain tub3, hits give low values 1.02 | S. cerevisiae deletion strains, locus YMR078C, strain ctf18, hits give low values 1.03 | S. cerevisiae deletion strains, locus YMR223W, strain ubp8, hits give low values 0.999 | S. cerevisiae deletion strains, locus YMR307W, strain GAS1, hits give low values 1.06 | S. cerevisiae deletion strains, locus YNL067W, strain RPL9B, hits give low values 0.986 | S. cerevisiae deletion strains, locus YNL233W, strain BNI4, hits give low values 0.969 | S. cerevisiae deletion strains, locus YNL250W, strain rad50, hits give low values 1.03 | S. cerevisiae deletion strains, locus YNL271C, strain bni1, hits give low values 1.01 | S. cerevisiae deletion strains, locus YNL298W, strain CLA4, hits give low values 0.967 | S. cerevisiae deletion strains, locus YNR052C, strain pop2, hits give low values 0.976 | S. cerevisiae deletion strains, locus YOL006C, strain TOP1, hits give low values 0.863 | S. cerevisiae deletion strains, locus YOL012C, strain htz1 0.88 | S. cerevisiae deletion strains, locus YOL147C, strain pex11, hits give low values 0.972 | S. cerevisiae deletion strains, locus YOR061W, strain CKA2, hits give low values 1.02 | S. cerevisiae deletion strains, locus YOR069W, strain VPS5, hits give low values 1.01 | S. cerevisiae deletion strains, locus YOR136W, strain idh2, hits give low values 1 | S. cerevisiae deletion strains, locus YOR144C, strain elg1, hits give low values 1.01 | S. cerevisiae deletion strains, locus YOR316C, strain cot1, hits give low values 1.02 | S. cerevisiae deletion strains, locus YPR119W, strain clb2, hits give low values 1.03 | S. cerevisiae deletion strains, locus YPR141C, strain kar3, hits give low values 1.03 | S. cerevisiae deletion strains, locus YPR163C, strain tif3, hits give low values 0.969 | S. cerevisiae deletion strains, locus YPR167C, strain met16, hits give low values 0.996 | S. cerevisiae deletion strains, strain wtn01, hits give low values 0.967 | S. cerevisiae strains, strain wild type, hits give low values 0.909

— PubChem BioAssay AID1159580 (chemical genetic matrix, 2015)
